We go through 12 molecules from the supplement of paper PMC6897291.

Structures can show the parent of a compound that is named as a salt.

The experiment deals with RIVA. In words: growth inhibition by drug alone (1 - RLU/untreated control) (fraction); higher = stronger inhibition. The following applies: 10 nM; time (day): 4; 177Lu-lilotomab satetraxetan 0 ug/ml. The essentials:
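RIVA or U-2932 cells, untreated or pretreated 18 h with a radiolabelled anti-CD37 antibody conjugate (~600 MBq/mg; 0.5 µg/ml RIVA, 1 µg/ml U-2932), were washed and seeded at 3,000 cells/well on plates pre-printed with the Selleck Cambridge Cancer Compound library. Doses were 10/100 nM (RIVA) or 10/1,000 nM (U-2932). RealTime-Glo luminescence was read daily from day 3 after 1 h at 37°C. Growth inhibition is 1 − RLU/mean of 48 untreated no-drug wells per plate.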
For the molecule `CC(C)(C)c1[nH]cnc1/C=c1\[nH]c(=O)/c(=C/c2ccccc2)[nH]c1=O` [NPI-2358 (Plinabulin)], the “growth inhibition by drug alone” value is -0.0503.
With `COc1cc(Nc2ncc3c(n2)-c2ccc(Cl)cc2C(c2c(F)cccc2OC)=NC3)ccc1C(=O)O` [MLN8237 (Alisertib)] the figure was -0.0776; with `O=c1[nH]cc(F)c(=O)[nH]1` [Adrucil (Fluorouracil)], -0.144.
In the case of `CC(C)c1ccc(Cn2ccc3c4c(N)nc(NC5CC5)nc4ccc32)cc1`, the “growth inhibition by drug alone” value amounted to 0.155.
With `CC/C(=C(\c1ccccc1)c1ccc(OCCN(C)C)cc1)c1ccccc1` [Tamoxifen Citrate (Nolvadex)] the figure was 0.0931; with `Cn1cc(C2=C(c3ccc(Cl)cc3Cl)C(=O)NC2=O)c2ccccc21`, -0.11.
In the case of `c1ccc(-c2nn3c(c2-c2ccnc4cc(OCCN5CCOCC5)ccc24)CCC3)nc1`, the “growth inhibition by drug alone” value is -0.000924.
With `O=C(NCCS(=O)(=O)c1ccc(C(F)(F)F)cn1)c1ccc(Cl)cc1`, the “growth inhibition by drug alone” value was -0.049.
In the case of `Cc1ccc(S(=O)(=O)C=CC#N)cc1`, the “growth inhibition by drug alone” value is -0.00988.
For the molecule `CCC1=C[C@@H]2CN(C1)Cc1c([nH]c3ccccc13)[C@@](C(=O)OC)(c1cc3c(cc1OC)N(C)[C@H]1[C@@](O)(C(=O)OC)[C@H](OC(C)=O)[C@]4(CC)C=CCN5CC[C@]31[C@@H]54)C2` [Vinorelbine (Navelbine)], the “growth inhibition by drug alone” value was 0.914.
Turning to `Cc1cc(Nc2cc(N3CCN(C)CC3)nc(/C=C/c3ccccc3)n2)n[nH]1`, the “growth inhibition by drug alone” value was -0.286.
Take `CN(N=O)C(=O)N[C@@H](C=O)[C@@H](O)[C@H](O)[C@H](O)CO` [Streptozotocin (Zanosar)]: the “growth inhibition by drug alone” value was -0.268.
